An excerpt weighted towards active compounds, which were near 8.9% of everything screened.
KB-V1 MDR tox – qHTS assay for MDR1-selective chemotherapeutics: Primary screen using the drug-selected MDR subline cells KB-V1. KB-V1 MDR cells viability, CellTiter-Glo, 72 h. Potency, µM (top dose mostly 46.1 µM), hits mostly cytotoxic. 400,000 tested, 3.4% active. AID 1347076, 2019; note: potency is the fitted concentration of half-maximal effect; % is set by controls: 0 for no effect and ±100 for the full control effect; nearly all actives have a fitted effect of over 60% in size
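Luminescent ATP read-out (CellTiter-Glo, 10 min) measures survival of drug-selected KB-V1 MDR cells after 72 h, 37 degrees C compound exposure. Medium: phenol-red-free DMEM, 10% FBS. Values from fitted concentration-response curves.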
DRD3 antagonist – qHTS of D3 Dopamine Receptor Antagonist: qHTS. D(3) dopamine receptor (Homo sapiens), P35462. max response, negative = inhibition, %. 360,000 tested, 2.5% active. D3R cells, DiscoveRx beta-arrestin luminescence, antagonist mode; active compounds read low; in the data active = max response below about -50%; inconclusive = no clear call, values can overlap the other calls; note: % is set by controls: 0 for no effect and ±100 for the full control effect
Target sequence (P35462 whole entry, looked up): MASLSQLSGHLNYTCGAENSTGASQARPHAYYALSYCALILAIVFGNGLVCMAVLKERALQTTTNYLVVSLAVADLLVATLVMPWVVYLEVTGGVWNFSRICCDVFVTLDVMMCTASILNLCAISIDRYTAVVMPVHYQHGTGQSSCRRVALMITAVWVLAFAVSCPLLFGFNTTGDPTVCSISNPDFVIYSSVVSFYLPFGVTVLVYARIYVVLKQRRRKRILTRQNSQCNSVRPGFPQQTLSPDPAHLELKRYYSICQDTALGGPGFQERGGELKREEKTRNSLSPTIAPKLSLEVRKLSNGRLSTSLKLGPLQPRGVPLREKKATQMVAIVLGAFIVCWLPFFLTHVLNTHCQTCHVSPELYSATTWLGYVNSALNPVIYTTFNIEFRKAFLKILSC
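Cells plated overnight at 1500 cells/well, then exposed to library compounds with dopamine controls for 90 minutes at 37 degrees C. DiscoveRx reagent added for 30–60 minutes at room temperature; luminescence read, quantitative HTS format.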
DRD3 agonist – qHTS of D3 Dopamine Receptor Agonist: qHTS | D(3) dopamine receptor (Homo sapiens), P35462 | D3R DiscoveRx beta-arrestin cells, luminescence, 90 min | max activation, % | 410,000 tested, 0.58% active | AID 652048, 2013; in the data active = max activation above about 30%; note: 0% is about no effect
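Cells at 1500/well, incubated overnight, then treated with pinned compounds (dopamine as control) for 90 min at 37 degrees C. DiscoveRx reagent added for 30 - 60 minutes at room temperature; luminescence read.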
KB-3-1 cytotox – qHTS assay for MDR1-selective chemotherapeutics: Primary screen using the parental adenocarcinoma cell KB-3-1 | KB-3-1 viability, CellTiter-Glo ATP luminescence, 72 h | Potency, µM (top dose mostly 46.1 µM), usual class: cytotoxic | 400,000 tested, 1.4% active; note: potency is the fitted concentration of half-maximal effect; % is set by controls: 0 for no effect and ±100 for the full control effect; nearly all actives have a fitted effect of over 60% in size
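KB-3-1 cells, DMEM (no phenol red) + 10% FBS; compound by pin transfer, 72 h, 37 °C. Readout: CellTiter-Glo luminescence after 10 min. Data normalized, curve-fitted.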
MCF10A rereplic – A quantitative high throughput screen for small molecules that induce DNA re-replication in MCF 10a normal breast cells. Potency, µM (highest dose often 46.1 µM), for inactives: top-dose activity, positive = re-replication, actives largely listed as activators. 350,000 tested, 2.9% active. MCF 10A DNA re-replication, Hoechst nuclear intensity, 48 h; note: potency is the fitted concentration of half-maximal effect; % of control where 0% means no effect; nearly all actives have a fitted effect of over 50% in size
SW480 rereplic – A quantitative high throughput screen for small molecules that induce DNA re-replication in SW480 colon adenocarcinoma cells | SW480 DNA re-replication, Hoechst DNA content imaging, 48 h | Potency, µM (highest dose often 46.1 µM), inactives show top-dose re-replication activation, actives largely listed as activators | 340,000 tested, 1.8% active | AID 624297, 2012; note: potency is the fitted concentration of half-maximal effect; % of control where 0% means no effect; nearly all actives have a fitted effect of over 55% in size
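Compounds, transferred as 23 nL by pin tool, were incubated with cells for 48 hr; DNA content per nucleus was then quantified by Hoechst staining and fluorescence plate imaging.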
* hit, by the source's call; i = inactive; u = inconclusive; x = not tested or not shown; [ ] = another dose, or the depositor's remark. Unless noted, calls come from the whole dose curve; as a rule, active = well fitted curve in the direction sought with a large enough effect; inconclusive = small, poorly fitted or top-dose-only effect, or another doubt; inactive = no such curve, though single readings can be large; an effect the other way counts as inactive or inconclusive.

SMILES	KB-V1 MDR tox	DRD3 antagonist	DRD3 agonist	KB-3-1 cytotox	MCF10A rereplic	SW480 rereplic
CC/C(=N\Nc1ccc([N+](=O)[O-])cc1)c1ccccc1	i	10.8	2.2	i	16.4µM*	u
COc1ccc(C2=NOC(Cn3nc(C(=O)NCc4cccc(Br)c4)cc3-c3ccccc3)C2)cc1 (centres undefined)	i	34.4	1.7	i	u	-4.3%
Nc1c(N2CCCC2)c2ccccc2oc1=O	i	10.5	44.2*	i	u	0.7%
Cc1cc(NC(=O)CSc2nnc(COc3cccc(C)c3C)n2Cc2ccco2)no1	i	18.8	8.4	i	0.2%	-12.6%
Fc1cccc(CCN2CCN=C2Nc2ccccc2)c1	i	-74.1*	-65.2	i	14.8%	-12.3%[9.22 µM]
COc1ccc(N)cc1-n1c(C)ccc1C	u	-5.3	1.6	i	4.4%	0.517µM*
Cc1cc(C(=O)N2CCN(S(C)(=O)=O)CC2)sc1-c1ccccc1	i	-10.4	-4.7	i	-0.8%	2.5%
Cc1ccc(NC(=O)Cn2ccn(-c3ccc(F)c(F)c3)c(=O)c2=O)cc1C	x	x	-9.2	x	x	x
Cc1cccc(C)c1NC(=O)c1cnccn1	i	-20.6	-1.0	i	-1.8%	1.2%
CSc1nc2ccccc2cc1/C=C(\C#N)c1ccc(Cl)c(Cl)c1	i	u	-6.8	i	7.31µM*	u
CN(C)c1ccc(C2C=C(c3ccc(Cl)cc3OC(F)F)Nc3ncnn32)cc1 (centres undefined)	11.6µM*	-17.6	-9.5	i	4.11µM*	23.1µM*
CCNc1ccc(/C=C2\C=Cc3ccccc32)cc1	i	x	x	i	x	x
Cc1cccc(NC(=S)NNC(=O)c2sccc2C)c1	i	6.8	-18.4	i	5.3%	0.1%
CN(C)S(=O)(=O)N1CCCC(C(=O)c2ccc(C(F)(F)F)cc2)C1 (centres undefined)	23.1µM*	u	-2.3	i	9.6%	-0.3%
Cc1cccc(CSC(Nc2ccc(F)cc2)=C(C#N)C#N)c1	u	-8.4	-0.9	16.4µM*	14.6µM*	u
CCOC(=O)C1CCCN(CCC(=O)Nc2ccc3c(c2)CCC3)C1 (centres undefined)	i	-55.7*	-34.9	i	u	u
C=C(C)COc1ccc(-c2[nH]ncc2-c2ccc(OC)c(OC)c2)c(O)c1	1.3µM*	18.6	6.6	1.64µM*	5.17µM*	2.91µM*
CCC(=O)c1ccccc1OCCN1CCN(CC)CC1	i	-24.5	0.3	i	u	-85.3%
O=C(Nc1ccc(C#Cc2ccccc2)cc1)C1CC1	14.6µM*	10.3	-6.5	i	20.3%	17.8%
N#Cc1c(NC(=O)c2ccc(Br)o2)n(-c2ccccc2)c2nc3ccccc3nc12	i	14.5	-2.2	i	u	u
O=C(Cn1ncc2ccsc2c1=O)N1CCN(c2ccccc2F)CC1	i	x	-4.6	i	x	x
Clc1ccc(SCCN2CCNCC2)cc1	i	-0.9	3.7	i	u	14.2%
O=C(/C=C/c1cccc([N+](=O)[O-])c1)N1CCN(c2ccc(F)cc2)CC1	20.6µM*	10.2	3.5	i	0.6%	17.1%
Cc1c(C(=O)N/N=C/C(C)C)[nH]c2c([N+](=O)[O-])cccc12	u	0.4	-7.5	u	20.6µM*	u
CCC(c1c(C)n(C)n(-c2ccccc2)c1=O)c1c(C)n(C)n(-c2ccccc2)c1=O	i	14.3	-5.0	i	-2.3%	-3.0%
SMILES	KB-V1 MDR tox	DRD3 antagonist	DRD3 agonist	KB-3-1 cytotox	MCF10A rereplic	SW480 rereplic
Cc1ccc(C(=O)c2oc3ccccc3c2NC(=O)Cc2ccccc2)cc1	i	x	4.3	i	x	x
O=C(CC(O)(CC(=O)OCc1ccccc1)C(=O)OCc1ccccc1)OCc1ccccc1	i	26.1	0.3	i	18.4µM*	21.8%
CCCC1=Nc2cc(C(=O)NCCCOCC)ccc2Sc2ccccc21	1.03µM*	-16.5	-10.5	0.517µM*	u	u
COC(=O)c1ccc(NC(=O)CN(Cc2ccccc2)S(=O)(=O)c2ccc(Cl)cc2)cc1	u	x	-22.9	u	x	x
COc1ccc(N2CCN(C(=O)c3ccc4c(c3)OCO4)CC2)cc1	20.6µM*	u	-5.6	i	u	-3.6%
O=C(CSCc1ccc(Cl)cc1)Nc1cccc(C(=O)O)c1	i	12.0	2.1	i	0.6%	-5.7%
CCCNC(=O)C1(C)CCN(Cc2ccc3ccccc3c2Br)C1 (centres undefined)	i	-51.4*	-27.5	i	x	x
Cc1ccc(Cl)c(OCC(=O)Nc2cc(S(=O)(=O)N3CCOCC3)ccc2N2CCCC2)c1	i	-15.7	-1.4	i	8.6%	15.1%
O=C(Nc1ccccc1)Nc1nnc(CSCc2ccccc2Cl)s1	u	32.3	5.6	i	14.6µM*	x
O=Cc1ccc(/C=C2\C=Cc3ccccc32)cc1	i	x	x	u	x	x
CCC1=Nc2cc(C(=O)NCCN3CCCC3)ccc2Sc2ccccc21	i	2.5	-0.2	i	u	0.1%
Cc1c(Br)c([N+](=O)[O-])nn1CC(=O)N1CCc2ccccc2C1	16.4µM*	-6.8	-0.6	i	1.1%	-12.6%
Cc1cc(NC(=O)COc2ccccc2)cc(-c2nc3ccccc3o2)c1O	i	x	-8.3	i	x	x
COc1ccc(CCNC(=O)c2nc(-c3ccc(Cl)cc3)n3c2CCCCC3)c(OC)c1	i	x	-2.1	i	x	x
Cc1ccc(C(=O)OCCN(C)Cc2ccccc2)cc1	i	-29.0	-9.4	i	-4.5%	-13.1%
CC[C@@]1(c2ccccc2)NC(=O)N(C)C1=O	x	x	11.9	x	14.3%	1.2%
COc1ccc(C)cc1NC(=O)CSc1ncc2c(n1)-c1ccc(Cl)cc1N(Cc1ccccc1)S2(=O)=O	i	x	-14.4	i	x	x
CSc1ccccc1C(=O)NCCSc1ccccc1	18.4µM*	-12.5	8.8	i	19.6%	-1.6%
Cc1ccc(N(CC(O)CN2CCCCC2)S(=O)(=O)c2ccc(C)cc2)cc1 (centres undefined)	u	-51.6*	-18.3	i	u	-1.9%
O=C(O)c1ccccc1[O-].O=C(O)c1ccccc1[O-].[Zn+2]	x	x	3.4	x	x	x
CC(/C=N/NC(=O)CSc1nc(C)cc(C)n1)=C\c1ccccc1	u	19.7	8.5	i	8.7%	-4.3%

Screening data as filed in PubChem BioAssay.
